40 molecules from PubChem BioAssay (Tox21) can be followed below.

Values joined by “and” are separate entries in the source; they are usually repeats but may differ in a detail not shown here. Identical values can stand only once. Inconclusive results are not listed. Active and inactive are the calls of the source. The call rests on the fitted dose curve.
On the % scale 0 is the no-effect control and ±100 the full control effect; potency means the concentration at half of the fitted maximal effect.

The test in a line: qHTS assay to identify small molecule agonists of H2AX - cell viability counter screen (AID 1224847). Further: nearly all actives have a fitted effect of over 30% in size. On activity change, negative = cytotoxicity: top concentration of the series differs between compounds. The settings on record: CHO-K1 viability, CellTiter-Glo luminescence, 3 h; series mostly up to 154 µM; activity change, negative = cytotoxicity: at the top concentration. From the text: National Center for Advancing Translational Sciences [NCATS]
NIH Chemical Genomics Center [NCGC]
U.S. Environmental Protection Agency [EPA]
National Institutes of Environmental Health Sciences [NIEHS]
National Toxicology Program [NTP]
U.S. Food and Drug Administration [FDA]
HTRF phospho-H2AX (Ser139) assay (Cisbio Bioassays, US) enables the quantitative detection of the histone variant H2AX when phosphorylated on serine 139. When double-stranded DNA breaks, either by ionizing radiation or endogenous physiological processes, H2AX becomes phosphorylated at Ser139. This phospho-Ser139 serves as a sensitive biomarker for the detection of such breaks, localizing the site of DNA repair. So, HTRF phospho-H2AX Ser139 is a pertinent assay to study genome stability, the cell cycle, DNA repair, and it serves as a biomarker for cancer, and to understand aging. Wild type CHO-K1 cells were used to identify the inducers of Phospho-H2AX Ser 139 from the Tox21 compound collections. Also cytotoxicity of the Tox21 10K compound library against the CHO-K1 cell line was tested by measuring the cell viability using CellTiter-Glo assay (Promega, Madison, WI).
Tox21 Assay Protocol Summary:
The CHO-K1 cells suspended in culture medium containing 10% FBS were dispensed at 1000 cells/ 3 ul/well in 1536-well white wall/solid bottom plates (Greiner Bio-One North America, NC) using a Multidrop Combi (Thermo Fisher Scientific Inc., Waltham, MA). After the assay plates were incubated at 37C overnight, 23 nl of compounds at 15 concentrations (from 5-48 columns) or positive control (from 1 to 4 columns) were transferred to the assay plates using a Pintool station (Wako, San Diego, CA) into each well resulting in a final DMSO concentration of 0.76%. After 3hr incubation at 37C, 3 uL/well CellTiter-Glo luminescent cell viability reagent (Promega Corporation, Madison, WI) was added using a Flying Reagent Dispenser (FRD) (Aurora Discovery, CA). After incubation at room temperature for 30 min, the luminescence intensity was read using a ViewLux plate reader (PerkinElmer, Waltham, MA).
In general terms: Quantitative high-throughput screening tests each substance at several concentrations.
Take `CCCCOP(=O)(CCCC)OCCCC`: the “activity change, negative = cytotoxicity” value was -5.66% (inactive).

On to `O=c1c(C2CC(c3ccc(-c4ccc(Br)cc4)cc3)Cc3ccccc32)c(O)sc2ccccc12` (stereo not given), for which the “activity change, negative = cytotoxicity” value is -2.17% [at 70.9 µM] (inactive).

Regarding `ClC1=C(Cl)C2(Cl)C3C(Cl)C(Cl)CC3C1(Cl)C2(Cl)Cl` (stereo not given), the Potency was 89.5 µM (active) and 101 µM (active). Consider `CC(=O)O[C@H]1CC[C@@]2(C)C(=CC[C@@H]3[C@@H]2CC[C@]2(C)C(=O)CC[C@@H]32)C1`, for which the Potency is 101 µM (active). In the case of `CCCCCCCCCCCCBr`, the “activity change, negative = cytotoxicity” value is 0.858% (inactive). Regarding `Oc1cc(Cl)c(Cl)c(Cl)c1`, the Potency was 42.7 µM (active).

As for `O=[N+]([O-])c1cc([N+](=O)[O-])c2ccccc2c1`, the “activity change, negative = cytotoxicity” value was 1.96% (inactive). Regarding `CCCCCCCCCCBr`, the “activity change, negative = cytotoxicity” value was -0.125% (inactive). Regarding `Clc1ccc(C(Cl)(Cl)Cl)c(Cl)c1`, the “activity change, negative = cytotoxicity” value is -4.13% (inactive). Consider `CCCOCC(=Nc1ccc(Cl)cc1C(F)(F)F)n1ccnc1`, for which the Potency was 101 µM (active). For `CCSC(C)CC1CC(=O)C(/C(CC)=N/OC/C=C/Cl)=C(O)C1` (stereo not given), the “activity change, negative = cytotoxicity” value is -3.46% [at 70.9 µM] (inactive).

As for `CC1CCC(C(C)C)C(OC(=O)c2ccccc2N)C1` (stereo not given), the Potency is 88.5 µM (active). On to `CCS(=O)(=O)c1cccnc1S(=O)(=O)NC(=O)Nc1nc(OC)cc(OC)n1`, for which the “activity change, negative = cytotoxicity” value was 0.703% (inactive). On to `Clc1ccc(Oc2ccccc2)cc1`, for which the “activity change, negative = cytotoxicity” value was -4.2% (inactive). Take `C[C@]12CC[C@@H]3c4ccc(OC(=O)N(CCCl)CCCl)cc4CC[C@H]3[C@@H]1CC[C@@H]2O`: the “activity change, negative = cytotoxicity” value is -0.842% [at 70.9 µM] (inactive). Take `BrC(Br)Br`: the “activity change, negative = cytotoxicity” value is -0.403% (inactive). On to `N#CC(Cl)Cl`, for which the “activity change, negative = cytotoxicity” value was 2.22% (inactive). For the molecule `Clc1ccc(CO/N=C(\Cn2ccnc2)c2ccc(Cl)cc2Cl)c(Cl)c1`, the Potency is 49.2 µM (active). Turning to `CC(Cc1ccc(C(C)(C)C)cc1)CN1C[C@@H](C)O[C@@H](C)C1` (stereo not given in full), the Potency is 63.5 µM (active). In the case of `CC(=[OH+])/C=C(/C)[O-].CC(=[OH+])/C=C(\C)[O-].CC(=[OH+])/C=C(\C)[O-].[Al]`, the “activity change, negative = cytotoxicity” value is 6.16% (inactive).

Turning to `CC(C)(COCC1CO1)COCC1CO1` (stereo not given), the “activity change, negative = cytotoxicity” value is 2.94% (inactive).

As for `CN(CCCC(O)c1cccnc1)N=O` (stereo not given), the “activity change, negative = cytotoxicity” value was -1.06% (inactive). `O=S(=O)(c1ccc(Cl)cc1)c1ccc(Cl)cc1`: the Potency was 57.3 µM (active). For `NC(=O)CCl`, the “activity change, negative = cytotoxicity” value is 2.96% (inactive). Consider `CCc1ccccc1C`, for which the “activity change, negative = cytotoxicity” value is 1.27% (inactive).

On to `O=[N+]([O-])c1ccc2ccc3cccc4ccc1c2c34`, for which the “activity change, negative = cytotoxicity” value was -5.27% (inactive). `Cn1cc(C2=C(c3cn(C4CCN(Cc5ccccn5)CC4)c4ccccc34)C(=O)NC2=O)c2ccccc21`: the “activity change, negative = cytotoxicity” value is -5.89% [at 70.9 µM] (inactive). As to `Nc1ccc(Sc2ccc(N)cc2)cc1`, the “activity change, negative = cytotoxicity” value is -1.12% (inactive).

`O=C(O)COc1nc(Cl)c(Cl)cc1Cl`: the “activity change, negative = cytotoxicity” value was 9.33% (inactive).

Regarding `Cl/C=C\CCl`, the “activity change, negative = cytotoxicity” value is -0.514% (inactive). On the same count and under the same terms, as for `CCN`, the figure is -0.246% (inactive).

Regarding `[Cl][Sn]([c]1ccccc1)([c]1ccccc1)[c]1ccccc1`, the Potency is 1.52 µM (active). Take `N#Cc1ccccc1N`: the “activity change, negative = cytotoxicity” value was 1.98% (inactive). For the molecule `CC(C)CC(C)Nc1ccc(Nc2ccccc2)cc1` (stereo not given), the Potency is 78.7 µM (active). For the molecule `c1ccc2c(c1)[nH]c1cnccc12`, the “activity change, negative = cytotoxicity” value was -6.71% (inactive). Turning to `CN(C)C(=S)S`, the Potency result is “inactive”. As for `Fc1cccc(Cl)c1CCl`, the “activity change, negative = cytotoxicity” value is -0.876% (inactive). Turning to `CC(C)OS(C)(=O)=O`, the “activity change, negative = cytotoxicity” value is 1.25% (inactive).

For the molecule `CC(C)C1CCC(Cc2ccc(Cl)cc2)C1(O)Cn1cncn1` (stereo not given), the Potency was 88.9 µM (active). For the molecule `CCCN(CC)CC1COC2(CCC(C(C)(C)C)CC2)O1` (stereo not given), the “activity change, negative = cytotoxicity” value is 0.802% (inactive).
